# GoLoco inh red – RGS12 GoLoco-Gai1 interaction inhibition; P63096; Potency, µM (highest dose often 61.6 µM), for inactives: at the top dose activity, negative = inhibition, hits mostly inhibitors; AID 880; hit rate 0.44% among 230,000; Gai1:RGS12 GoLoco peptide FP, rhodamine, 10 min; active = well fitted inhibition curve with a large enough effect, not every such curve was filed as active; inactive = no such curve, though single readings can be large or run the other way; also: potency is read from the fitted curve at half-maximal effect; % is scaled to controls: 0 for no effect and ±100 for the full control effect; nearly all actives have a fitted effect of over 30% in size
# Target sequence (P63096 whole entry, looked up): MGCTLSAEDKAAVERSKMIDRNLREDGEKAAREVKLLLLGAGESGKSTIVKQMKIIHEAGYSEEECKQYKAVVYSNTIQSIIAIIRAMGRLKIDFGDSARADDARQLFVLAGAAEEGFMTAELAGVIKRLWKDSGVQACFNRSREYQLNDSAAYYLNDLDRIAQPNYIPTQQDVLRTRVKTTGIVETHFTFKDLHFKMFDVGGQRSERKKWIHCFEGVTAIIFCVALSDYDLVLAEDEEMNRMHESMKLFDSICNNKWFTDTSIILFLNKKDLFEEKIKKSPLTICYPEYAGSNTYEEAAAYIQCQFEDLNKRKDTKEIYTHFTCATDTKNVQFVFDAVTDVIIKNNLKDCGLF
# PNC inhibitor – perinucleolar compartment assembly inhibition. PC3M PTB-GFP, PNC prevalence imaging, 16 h; active compounds read low. activity change (PNC), negative = inhibition, % at 10 µM. hit rate 3.1% among 140,000. AID 2417;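 active = readout at or below -70, meaning at least 70% loss of cells showing the perinucleolar compartment, a nuclear body marking cancer cells; inconclusive = readout between -30 and a set limit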;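 also: plate controls were DMSO wells for no effect and camptothecin positive control wells for full effect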
#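 PC3M cells stably expressing PTB-GFP, 750–1000 cells/well, treated 16 h at 37 °C with compound (23 nl of library stock), in duplicate. After paraformaldehyde fixation and Hoechst stain, imaged at 20x; PNC prevalence scored by image analysis.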
# HttQ103 aggreg – reduces HttQ103-GFP aggregates in PC12 cells; PC12 HttQ103-GFP aggregates, Acumen cytometry, 40 h; Potency, µM (highest dose often 46.1 µM), inactives show at the highest dose activity change, negative = inhibition, usual class: inhibitors; hit rate 1.1% among 220,000; AID 1688; active = well fitted curve in the direction sought with a large enough effect; inconclusive = small, poorly fitted or top-dose-only effect, or another doubt; inactive = no such curve, though single readings can be large; an effect the other way counts as inactive or inconclusive; also: potency is read from the fitted curve at half-maximal effect; % is scaled to controls: 0 for no effect and ±100 for the full control effect; nearly all actives have a fitted effect of over 60% in size
#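 Read-out: GFP aggregate count by laser scanning cytometer (488 nm excitation, 500-530 nm emission, 1–25 µm objects >6 SD above background). Cells: PC12, inducible HTTex1-Q103-GFP, 100 nM tebufenozide; compounds titrated.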
# HPGD block – inhibitors of human 15-hydroxyprostaglandin dehydrogenase (HPGD) | purified HPGD, NADH fluorescence kinetic, PGE2 substrate | Potency, µM, inactives show at the highest dose activity change, negative = inhibition, hits mostly inhibitors | hit rate 4.3% among 150,000; also: potency is read from the fitted curve at half-maximal effect; % is scaled to controls: 0 for no effect and ±100 for the full control effect
#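 NADH formation kinetics: reaction with 30 uM PGE2 and 1 mM NAD+ (final), 20 nM enzyme, Tris-HCl pH 8 with Tween 20, after 15 min compound preincubation at room temperature. Fluorescence change, last versus first of five reads.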
# ALDH1A1 block – ALDH1A1 (human) enzyme inhibition | P00352 | Purified ALDH1A1, NADH fluorescence, propionaldehyde substrate | Potency, µM (top dose mostly 75.3 µM), for the others: top-dose activity, negative = inhibition, hits mostly inhibitors | hit rate 7.3% among 220,000 | AID 1030;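 also: potency is read from the fitted curve at half-maximal effect; plate controls were no enzyme wells and a reference inhibitor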
# HTT ATP protect – protects HTT-Q103 PC12 cells, measured by ATP | Potency, µM (highest dose often 56.4 µM), for the others: cytoprotection (ATP increase), hits mostly activators | PC12 HTT-Q103 induced, cytoprotection, ATP luminescence, 40 h | hit rate 0.14% among 230,000; active = well fitted curve in the direction sought with a large enough effect; inconclusive = small, poorly fitted or top-dose-only effect, or another doubt; inactive = no such curve, though single readings can be large; an effect the other way counts as inactive or inconclusive; also: potency is read from the fitted curve at half-maximal effect; % of control where 0% means no effect; nearly all actives have a fitted effect of over 45% in size
#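 Huntington model: PC12 line, ecdysone-inducible HTTQ103 exon1–GFP, tebufenozide 100 nM. Test articles in a dose series. Endpoint luminescence from cellular ATP.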
# Active calls of the source: *; ? = inconclusive; nt = no result shown; [ ] = another dose, or the depositor's remark. Compounds with a hit are over-represented: about 11% of the library has one in this group of screens. Unless noted, calls follow the shape of the dose curve; as a rule, active = well fitted inhibition curve with a large enough effect (not every such curve was filed as active); inconclusive = small, poorly fitted or top-dose-only effect, or another doubt; inactive = no such curve, though single readings can be large or run the other way.
SMILES,GoLoco inh red,PNC inhibitor,HttQ103 aggreg,HPGD block,ALDH1A1 block,HTT ATP protect
Clc1ccccc1-c1cncnc1NCCN1CCOCC1,-8%,nt,nt,nt,9%,-117%
Cc1cc(SC(C)C(=O)Nc2ncc(Cl)cc2Cl)nc2ccccc12 (configuration not stated),0%,-92*,-22%,-10%,-8%,-6%[10 µM]
O=c1cc(-c2ccccc2Cl)oc2c([N+](=O)[O-])c(O)cc(O)c12,17%[88.7 µM],?,1.8µM*,28µM*,-11%,?
COC(=O)NC(c1cccc(C)c1)C(C(C)=O)C(=O)OC (configuration not stated),nt,nt,nt,nt,7%[13.5 µM],7%[10 µM]
CN(C)C=Nc1c(C(=O)c2ccccc2)sc2nccc(N(C)C)c12,11%,29,6.3µM*,-15%,?,nt
CN(CCOC(=O)c1ccc2c(c1)OCCO2)Cc1ccccc1,-1%,-25,7%,-5%,8%,11%
CC(=O)Oc1cc(-c2coc3cc(OC(C)=O)c(OC(C)=O)c(OC(C)=O)c3c2=O)cc(OC(C)=O)c1OC(C)=O,-24%,nt,nt,7.9µM*,?,nt
COc1ccc(Br)cc1-c1noc(-c2ccccc2F)n1,-1%,?,4µM*,-3%,0%,-25%
O=C(NNC(=S)NCCc1ccccc1)c1ccc(Br)s1,10%,nt,-3%,nt,-6%,24%
COCCNC(=O)/C(C#N)=C1\N=C(N)c2ccccc21,6%,7,?,14µM*,?,10%[10 µM]
COc1ccccc1N(C)S(=O)(=O)c1ccc(C(=O)OCC(=O)NCc2cccs2)cc1,-3%,nt,17%[9.22 µM],nt,nt,-2%[10 µM]
CCOC(=O)C1=C(C)N=c2s/c(=C\c3ccc(OCC(=O)O)cc3)c(=O)n2C1c1ccc(OC(C)C)cc1 (configuration not stated),5%,-1,-3%,4.5µM*,8%,nt
S=c1[nH]c2cc3ccccc3cc2[nH]1,-11%,nt,-7%[9.22 µM],nt,nt,-8%[10 µM]
COc1ccc(CCNC(=O)c2ccc(Cl)cc2)cc1OC,18%,nt,7%,nt,2%,-31%
O=C(NC1CCCCCC1)c1ccc(CN2CCOCC2)cc1,4%,-23,5%,-2%,7%,-31%
COCCCNC(=O)/C=C/c1cccc(Cl)c1,7%,3,4%,28µM*,1%,-11%
CC(C)/C(=N/[N+](C)(C)C)c1ccccc1,2.8µM*,nt,nt,-5%,4%[13.5 µM],3%[10 µM]
Cc1ccc(-c2nc(=S)c3c(n2Cc2ccco2)CCCC3)cc1,26%,-129*,14%,-23%,13µM*,-1%[10 µM]
Clc1ccc(Nc2ncn[nH]2)c(Cl)c1,8%,nt,-12%[9.22 µM],nt,-5%,-35%[1.9 µM]
O=C(Oc1ccc(N(Cc2cccs2)C2=NS(=O)(=O)c3ccccc32)cc1)c1ccc(Cl)cc1,2%,15,?,-21%,22µM*,-15%[10 µM]
Oc1ccccc1-c1nc(NCc2cccnc2)c2ccccc2n1,4%,nt,-8%[9.22 µM],nt,nt,-13%[10 µM]
O=C(COc1ccc(Cl)cc1)NCc1nnc(SCC(=O)N2CCCc3ccccc32)o1,-9%,?,-11%,-9%,?,-46%
CC1=NN(c2ccccc2)C(=O)/C1=C\c1cn(CCC#N)nc1-c1ccc(Cl)cc1,0%,13,31%,-17%,-5%,-2%[10 µM]
COC(=O)c1cccc(C23CC4(C2)[C@H](CN(C)[C@@H]4c2ccccc2)C3c2ccc(Cl)nc2)c1 (some centres not stated),-3%,nt,nt,-7%,-5%,-19%
CCC(=O)c1ccc(OCCSc2ncccn2)cc1,0%,40,-20%,32µM*,-6%,-37%[10 µM]
Cc1[nH]n(-c2ccccc2)c(=O)c1/C=N/N(c1ccccc1)c1ccccc1,9%,nt,6%[9.22 µM],nt,9%,42%[10 µM]
O=C(c1ccc(Cn2cc(Cl)cn2)o1)N1CCN(Cc2ccc3c(c2)OCO3)CC1,nt,-107*,?,nt,?,-39%
O=C1CC(SC2=NCCS2)C(=O)N1c1ccc(Br)cc1 (configuration not stated),10%,?,-16%,-10%,7.9µM*,32%[10 µM]
